Among the data in PubChem BioAssay (NCATS) are Potency values, retold here.

Records with an inconclusive call do not appear. A call without a number means that no potency is given here. The source made the active and inactive calls. Calls follow the shape of the dose curve; as a rule, active = well fitted inhibition curve with a large enough effect; inconclusive = small, poorly fitted or top-dose-only effect; inactive = flat fitted curve, though single readings scatter.

The experiment deals with Calcium and integrin-binding protein 1 (Homo sapiens) (UniProt Q99828). The experiment can be described thus: Primary qHTS for Identification of Calcium Integrin Binding Protein 1 (CIB1) Competitor (AID 1508620).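 Also: GST tagged CIB1 binding a fluorescein labelled alphaIIb integrin peptide tracer; top concentration of the series differs between compounds.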 To be noted: CIB1-GST / FITC-alphaIIb peptide fluorescence polarization; series mostly up to 114 µM. Summed up: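 Fluorescence polarization competition: CIB1-GST (1 uM final) preincubated with compound 15 min at room temperature, then FITC-labeled alphaIIb peptide (100 nM final) added for another 15 min. Polarization read at Ex 480/Em 540.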
Calcium and integrin-binding protein 1 (Homo sapiens), sequence (Q99828 whole entry, looked up): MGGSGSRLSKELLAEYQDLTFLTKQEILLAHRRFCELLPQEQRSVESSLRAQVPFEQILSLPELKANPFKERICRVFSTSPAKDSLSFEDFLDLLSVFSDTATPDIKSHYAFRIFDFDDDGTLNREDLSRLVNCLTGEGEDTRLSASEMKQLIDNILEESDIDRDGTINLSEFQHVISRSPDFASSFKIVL
Turning to `COc1ccc(Nc2cc(O)c3ncccc3c2)cc1`, the Potency entry was “inactive”. To `CCOc1ccc(CCNC(=O)C2CCCCC2)cc1OCC` belongs “inactive”; to `COc1ccc(NC(=O)Nc2ccc(-c3nc4ccccc4[nH]3)cc2)cc1OC`, “inactive”. As for `CCOc1ccc(NC(=O)Nc2ccc(-c3nc4ccccc4[nH]3)cc2)cc1`, the Potency entry is “inactive”. With `O=C(CSc1nnc(-c2cccc(S(=O)(=O)N3CCCC3)c2)n1-c1ccccc1)Nc1ccccc1`, the Potency entry is “inactive”. The entry for `CC(C)(C)OC(=O)N1CCN(c2cnc(NCc3ccc(-c4ccc(C#N)cc4)o3)cn2)CC1` is “inactive”; for `Cc1cc(C)nc(NC(=S)N2CCN(c3ccc(Cl)cc3S(C)(=O)=O)CC2)c1` it is “inactive”.

For the compound `Cc1cc2c(s1)c1cnn(Cc3cc(F)c(F)cc3F)c(=O)c1n2C`, the Potency result was “inactive”. For the compound `c1nc(NCC2CCCCO2)c2cc(-c3ccc4c(c3)OCO4)ccc2n1` (stereo not given), the Potency entry is “inactive”. The entry for `O=C1CCc2cc(S(=O)(=O)NCc3ccccc3)ccc2N1` is “inactive”; for `CS(=O)(=O)c1ccc(C(=O)OCC#CCSc2nnc(-c3cccc4ccccc34)o2)cc1` it is “inactive”; for `Cc1cc(C)nc(NC(=S)N2CCN(c3cc(Br)cc(C(F)(F)F)c3)CC2)c1` it is “inactive”. For `Cc1cc2c(s1)c1c(C)nn(Cc3ccc(F)cc3)c(=O)c1n2C`, the Potency result is “inactive”. For `Cc1ccc(CNc2ccc(N3CCN(C(=O)OC(C)(C)C)CC3)cc2)cc1`, the Potency result was “inactive”. As to `COc1ccc(-c2nnc3n2N=C(c2cc(OC)ccc2OC)CS3)cc1`, the Potency result was “inactive”. To `O=C1CCCC2=C1[C@@]1(CCC(c3ccccc3)C1)N=C(Nc1nc3ccccc3o1)N2` (stereo not given in full) belongs “inactive”; to `O=C(O)c1ccc2c(c1)C(=O)N([C@H](Cc1ccc(-c3ccccc3)cc1)C(=O)O)C2=O`, “inactive”; to `Fc1cc(Nc2nc(-c3ccncc3)nc3ccccc23)ccc1-c1cn[nH]c1`, “inactive”. Consider `FC(F)(F)c1ccccc1-c1nc(NCC#Cc2cccnc2)c2ccccc2n1`, for which the Potency entry is “inactive”. As for `Cc1noc(C)c1-c1ccc2ncnc(NCc3ccccc3F)c2c1`, the Potency entry was “inactive”. On to `CC(=O)Nc1cccc([S+](=O)([O-])N2CCCN([S+](=O)([O-])c3cccc(NC(C)=O)c3)CC2)c1`, for which the Potency result is “inactive”.

As for `O=C1CCc2cc(S(=O)(=O)Nc3cccc(C(F)(F)F)c3)ccc2N1`, the Potency entry was “inactive”. To `COc1ccc(-c2nc3ccccc3c(=O)n2Cc2ccccc2)cc1COc1ccc(NC(C)=O)cc1` belongs “inactive”; to `COc1cccc(-c2ccc(=O)n(CC(=O)NCCc3ccccc3)n2)c1`, “inactive”.

For `Cc1cc2c(s1)c(C=O)c(C(=O)NCc1ccccc1F)n2C`, the Potency entry was “inactive”.

`CN(C)c1cccc(-c2ncc(F)c(N3CCC(C(N)=O)CC3)n2)c1`: the Potency result was “inactive”. Consider `NC(=O)c1cccc(-c2noc(-c3ccccc3F)n2)c1`, for which the Potency result was “inactive”. In the case of `COc1cccc(C2c3c(ncn(Cc4cccs4)c3=N)Oc3ccc4ccccc4c32)c1` (stereo not given), the Potency entry is “inactive”.

For `O=C(NC1CCCc2c1cnn2-c1ccc(F)cc1F)c1ccncc1` (stereo not given), the Potency result was “inactive”. The entry for `CC(=O)c1ccccc1-c1ncc(C)c(NCc2ccc(-c3cccnc3)cc2)n1` is “inactive”. The entry for `Cc1cc(NC(=O)Nc2nnc(-c3cccnc3)s2)ccc1F` is “inactive”; for `Cc1cnc(-c2ccccc2C(C)C)nc1NCc1cccs1` it is “inactive”. Turning to `Cn1cc2ccc(-c3ccc4ncnc(NCc5cccs5)c4c3)cc2n1`, the Potency result is “inactive”. To `Cc1noc(C)c1-c1ccc2ncnc(NCc3ccc(Br)cc3)c2c1` belongs “inactive”; to `COc1ccc(NC(=O)CSc2nnc(-c3cccc(S(=O)(=O)N4CCCC4)c3)n2-c2ccccc2)cc1`, “inactive”; to `Oc1ccc(CNc2cc(Br)ccn2)c2cccnc12`, “inactive”. To `COc1ccc(C2Nc3ccccc3C(=O)N2Cc2ccco2)cc1COc1cccc(NC(C)=O)c1` (stereo not given) belongs “inactive”; to `Cn1nnnc1Sc1ncnc2scc(-c3cccs3)c12`, “inactive”; to `O=C(Nc1ccc(F)c(C(F)(F)F)c1)Nc1nc(-c2ccncc2)cs1`, “inactive”.

Regarding `N#Cc1cccc(-c2ccc(NC(=O)c3cccs3)cn2)c1`, the Potency entry was “inactive”.
